Here are results for 40 molecules from PubChem BioAssay (Tox21).

Activity calls are given as the source filed them. Calls come from the whole dose curve; as a rule, active = well fitted curve in the direction sought with a large enough effect in the repeat runs; inconclusive = weak or mixed curves; inactive = flat fitted curve, though single readings scatter.
% is set by controls: 0 for no effect and ±100 for the full control effect.

The assay is described as follows: qHTS assay to test for compound auto fluorescence at 590 nm (red) in HepG2 cell free culture (AID 720684). To be noted: cell-free medium autofluorescence, red 540/590 nm; series mostly up to 46 µM; fluorescence, % of Rose Bengal: at the top concentration. The source says:
U.S. Tox21 Program National Center for Advancing Translational Sciences [NCATS] NIH Chemical Genomics Center [NCGC] U.S. Environmental Protection Agency [EPA] National Institutes of Environmental Health Sciences [NIEHS] National Toxicology Program [NTP] U.S. Food and Drug Administration [FDA] Tox21 Assay Overview: Compound auto fluorescence often interferes with screening of the compound library against various biological targets and signaling pathways. Some of these compounds may have fluorophoric properties. Such properties may interfere with the assay outputs resulting in false positives and/or negatives. To decrease such complications and ensure the compound activities are relevant in terms of biological response, the Tox21 10K compound library was screened for auto fluorescence. From the fluorophores used as reporter signals in our screening assays, the auto fluorescence equivalencies of compounds against three fluorophores have been evaluated: Triamterene, Fluorescein and Rose Bengal sodium for blue, green and red fluorescence, respectively. The fluorescence intensities were measured using Excitation/Emission wavelengths at 405/460nm, 485/535nm and 540/590nm for blue, green and red labels, respectively. This assay includes the red fluorescence data.
Tox21 Assay Protocol Summary: 5 uL of culture medium (MEM containing 10% FBS) per well was dispensed into black wall/clear bottom 1536-well plates using a Multidrop Combi Dispenser (ThermoFisher Scientific, Waltham, MA). After 23 nL compound or DMSO vehicle was transferred into assay plate by a pintool work station (Kalypsys, San Diego, CA), fluorescence intensities in the assay plates were measured by an Envision (PerkinElmer, Shelton, CT) plate reader using three labels for measuring blue, green and red fluorescence at […] 460, 535 and 590nm respectively.
On the technique in general: Quantitative high-throughput screening tests each substance at several concentrations.
As to `C[C@H]1CC[C@]2(NC1)O[C@H]1C[C@H]3[C@@H]4CC[C@H]5C[C@@H](O)CC[C@]5(C)[C@H]4CC[C@]3(C)[C@H]1[C@@H]2C`, the “fluorescence, % of Rose Bengal” value was 0.145% (inactive). Regarding `CC(=O)Oc1ccc2c3c1O[C@H]1[C@@H](OC(C)=O)C=C[C@H]4[C@@H](C2)N(C)CC[C@@]341`, the molecule was classed as inactive. Turning to `C[C@@H](CO)NC(=O)[C@@H]1C=C2c3cccc4[nH]cc(c34)C[C@H]2N(C)C1`, the “fluorescence, % of Rose Bengal” value was 0.402% (inactive). On to `CN(C)CCCCCCN(C)C`, for which the “fluorescence, % of Rose Bengal” value is -0.0381% [at 91.3 µM] (inactive). Same read-out and setting: the value for `C=CCC1(C(C)CCC)C(=O)N=C(S)NC1=O` (stereo not given) was -0.0611% (inactive); that for `CC(=O)OCC(=O)[C@H]1CC[C@H]2[C@@H]3CC[C@H]4C[C@H](O)CC[C@]4(C)[C@H]3C(=O)C[C@]12C` was 0.0442% [at 18.6 µM] (inactive). Regarding `C[N+]1([O-])[C@@H]2CC[C@H]1CC(OC(=O)C(CO)c1ccccc1)C2` (stereo not given in full), the call was inactive.

For `CCN(CC)CCO[C@H]1CC[C@@]2(C)C(=CC[C@@H]3[C@@H]2CC[C@]2(C)C(=O)CC[C@@H]32)C1`, the “fluorescence, % of Rose Bengal” value was 0.0588% (inactive). On to `CCCCCc1cc(O)c2c(c1)OC(C)(C)c1ccc(C)cc1-2`, for which the “fluorescence, % of Rose Bengal” value was 0.121% (inactive). On the same count and under the same terms, the result for `CCC1(c2ccccc2)C(=O)NC(=O)N(C)C1=O` (stereo not given) reads 0.614% (inactive). On the same count and under the same terms, the result for `O[C@H]1[C@H]2[C@H](O)CCCN2C[C@H]1O` reads 0.0387% (inactive); that for `C=CCN(C1=NCCN1)c1c(Cl)cccc1Cl`, -0.133% (inactive); that for `C[C@@H](Cc1ccccc1)N(C)C`, 0.0465% (inactive). Same read-out and setting: the result for `C/C(=C\c1csc(C)n1)[C@@H]1C[C@@H]2O[C@]2(C)CCC[C@H](C)[C@H](O)[C@@H](C)C(=O)C(C)(C)[C@@H](O)CC(=O)O1` reads -0.0285% (inactive); that for `C[C@]12CC[C@H]3[C@@H](CCC4=C(Cl)C(=O)CC[C@@]43C)[C@@H]1CC[C@@H]2O`, -0.0183% (inactive). `C=C[C@H]1CN2CC[C@H]1C[C@H]2[C@H](OC(=O)OCC)c1ccnc2ccc(OC)cc12`: the “fluorescence, % of Rose Bengal” value was -0.331% (inactive). On the same count and under the same terms, the value for `OCC(c1ccc(Cl)cc1)c1ccc(Cl)cc1` was 0.0019% [at 91.3 µM] (inactive); that for `CCC1(c2ccccc2)C(=O)NC(=O)N(C(=O)c2ccccc2)C1=O` (stereo not given) was 0.0657% (inactive); that for `C[C@@H]([C@H](O)c1ccccc1)N(C)C` was -0.0335% (inactive).

As to `C[N+]1([O-])[C@@H]2CC(OC(=O)[C@H](CO)c3ccccc3)C[C@H]1[C@@H]1O[C@@H]12` (stereo not given in full), the result was inactive. With `CCN(CC)C(=O)N[C@H]1C[C@@H]2c3cccc4[nH]cc(c34)C[C@H]2N(C)C1`, the “fluorescence, % of Rose Bengal” value was 0.0064% (inactive). With `CN1[C@H]2CC[C@@H]1[C@@H](C(=O)O)[C@@H](OC(=O)c1ccccc1)C2`, the call was inactive. As to `CN1C(=O)CC(=O)N(c2ccccc2)c2cc(Cl)ccc21`, the “fluorescence, % of Rose Bengal” value is -0.0307% (inactive).

Regarding `C[C@]12CC[C@H](O)C[C@H]1CC[C@@H]1[C@@H]2CC[C@]2(C)[C@@H](c3ccc(=O)oc3)C[C@H]3O[C@]132`, the “fluorescence, % of Rose Bengal” value is -0.11% (inactive).

Regarding `COc1ccc(OC)c([C@@H](O)[C@H](C)N)c1`, the “fluorescence, % of Rose Bengal” value is -0.116% (inactive). Same read-out and setting: the result for `CNC(=O)Oc1ccccc1C(=O)Nc1ccccc1` reads -0.0278% (inactive). On the same count and under the same terms, the value for `CC(=O)[C@H]1CC[C@H]2[C@@H]3CC[C@@H]4C[C@H](O)CC[C@]4(C)[C@H]3CC[C@]12C` was 0.0354% (inactive). Same read-out and setting: the result for `CN[C@@H](C)Cc1ccccc1` reads 0.0192% [at 91.3 µM] (inactive); that for `COC([CH2][Hg])CNC(=O)c1ccccc1OCC(=O)O` (stereo not given), -0.103% (inactive). As to `N#CC(C#N)=Cc1cc(O)c(O)c(O)c1`, the “fluorescence, % of Rose Bengal” value was 0.447% (inactive). Consider `CCCC(=O)OC(C(Cl)(Cl)Cl)P(=O)(OC)OC` (stereo not given), for which the “fluorescence, % of Rose Bengal” value was -0.305% (inactive). Still for that read-out and setting: the value for `O=c1[nH]cc(N(CCCl)CCCl)c(=O)[nH]1` was 0.094% (inactive); that for `CCCCCCCCCC(=O)O[C@H]1CC[C@H]2[C@@H]3CCC4=CC(=O)CC[C@]4(C)[C@H]3CC[C@]12C` was -0.296% (inactive); that for `CCCCCN(C)CCC(O)(P(=O)(O)O)P(=O)(O)O` was -0.134% (inactive). Consider `CC(N)Cc1ccc(O)cc1` (stereo not given), for which the “fluorescence, % of Rose Bengal” value was -0.262% (inactive). Consider `Cc1ccc2ccccc2c1C`, for which the result was inactive. Regarding `C[C@]12N[C@H](Cc3ccccc31)c1ccccc12`, the molecule was called inactive. With `CC1(C)S[C@@H]2[C@H](N)C(=O)N2[C@H]1C(=O)O`, the “fluorescence, % of Rose Bengal” value was -0.113% [at 18.6 µM] (inactive).

As for `CCC(N)Cc1c[nH]c2ccccc12` (stereo not given), the outcome was inactive.

For `O=C(O)/C=C\C(=O)O`, the molecule was classed as inactive.
